We go through 5 compounds from PubChem BioAssay.

One assay addresses Albumin (Bos taurus) (UniProt P02769). The assay is described as follows: bovine serum albumin binders on microarray, profiling panel, artefact control for SMM control protein annotation, biochemical, small-molecule microarray, Alexa647 label, 635/667 nm fluorescence (AID 1118).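 Further: score merges 667 nm emission intensity and signal-to-noise per printed compound spot.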 As to conditions: BSA-A647 binding, fluorescence 635 nm, higher = more signal.
Assay [1] in a line: small-molecule microarray binders of probe aXIP, primary screen, biochemical, NeuroSMM set, 635/667 nm fluorescence (AID 1119).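 Further: probe is the protein aXip251-270 applied at 1 µg/mL to compound-printed slides; binding of probe to printed compounds measured as 667 nm fluorescence plus signal to noise.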 As to conditions: higher = more signal, called active from +8 up or from −8 down.
Assay [2] can be described thus: small-molecule binders of probe aNOTCH3, primary screen, biochemical, small-molecule microarray, 635/667 nm fluorescence (AID 1120).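 Further: probe is a biotin-tagged antibody raised against NOTCH3 rather than NOTCH3 protein; score merges spot fluorescence near 667 nm with spot signal to noise.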 As to conditions: higher = more signal.
A short description of assay [3]: small-molecule binders of probe aNOTCH2, primary screen, biochemical, small-molecule microarray, 635/667 nm fluorescence (AID 1121).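 Further: score merges feature fluorescence read at 667 nm with its signal to noise.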 As to conditions: higher = more signal.
Assay [4] has as its target Carbonic anhydrase 2 (Homo sapiens) (UniProt P00918). The assay is described as follows: CAII small-molecule binders, profiling panel, biochemical, small-molecule microarray, Alexa647-labelled CAII (AID 1122). As to conditions: CAII-A647 binding fluorescence, higher = more signal.
Assay [5] in a line: COS7 lysate on small-molecule microarray, probe aHis, 635 nm (AID 1123).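 Further: z-score combines 667nm fluorescence intensity with signal-to-noise per printed compound spot.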 The conditions noted are these: COS7 cell lysate, fluorescence, higher = more signal.
Assay [6] can be described thus: compound binding in COS7 lysate, probe aLAP1, primary screen, cell lysate, small-molecule microarray (AID 1124).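 Further: lysate comes from COS7 cells expressing LAP1 and is applied at 0.3 µg/mL; score merges spot fluorescence near 667 nm with signal-to-noise over triplicate slides.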 The conditions noted are these: probe aLAP1, fluorescence, higher = more signal.
Another assay concerns Sam68 (KHDRBS1). As to the kind of experiment: Sam68 small-molecule binders, primary screen, biochemical, small-molecule microarray, 635 nm fluorescence (AID 1125).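 Further: score merges 667 nm channel intensity with signal to noise over triplicate slides.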 As to conditions: small-molecule microarray binding, higher = more signal.
For assay [7], the system named is Chordin-like protein 2 (CHRDL2). As to the kind of experiment: CHRDL2 small-molecule binders, primary screen, biochemical, small-molecule microarray, 635 nm fluorescence (AID 1126).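 Further: printed compound slides probed with Chrdl2 protein at 4 µg/mL for 1 h at 4 C; score merges 667 nm emission intensity with signal to noise over three replicate slides.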 The conditions noted are these: small-molecule microarray binding, fluorescence 635 nm; higher = more signal.
For assay [8], the target named is Concanavalin-A (Canavalia ensiformis) (UniProt P02866). The assay is described as follows: ConA small-molecule binders, primary screen, artefact control for SMM control protein annotation, biochemical, small-molecule microarray, Alexa647 label, 635 nm (AID 1127).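 Further: z combines 667 nm emission intensity with signal-to-noise across three replicate slides.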 As to conditions: ConA-A647 binding fluorescence, higher = more signal.
Concanavalin-A (Canavalia ensiformis), sequence (P02866 whole entry, looked up): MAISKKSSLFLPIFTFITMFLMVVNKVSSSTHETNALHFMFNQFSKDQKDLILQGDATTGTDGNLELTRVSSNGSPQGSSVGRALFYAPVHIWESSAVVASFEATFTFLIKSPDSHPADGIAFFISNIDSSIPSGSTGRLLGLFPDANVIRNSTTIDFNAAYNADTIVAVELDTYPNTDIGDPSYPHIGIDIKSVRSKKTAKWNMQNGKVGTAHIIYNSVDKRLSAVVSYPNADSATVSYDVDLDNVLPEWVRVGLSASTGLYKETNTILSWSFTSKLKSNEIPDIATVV
The nature of assay [9]: anti-His antibody binders, primary screen, artefact control for SMM control protein annotation, biochemical, small-molecule microarray, 635 nm fluorescence (AID 1128).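 Further: score merges feature fluorescence with signal-to-noise for each printed compound spot.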 The conditions noted are these: anti-His Alexa647 antibody binding, higher = more signal.
Assay [10] relates to Human papillomavirus type 1a E7 protein (residues 1-88). As to the kind of experiment: HPV1a E7 small-molecule binders, primary screen, biochemical, small-molecule microarray, residues 1-88, 635 nm (AID 1129). As to conditions: small-molecule microarray binding, fluorescence 635 nm; higher = more signal.
Assay [11] has as its target Focal adhesion kinase 1 (Homo sapiens) (UniProt Q05397). As to the kind of experiment: small-molecule microarray binders of FAK, primary screen, biochemical, 635/667 nm fluorescence, BSA, DTT (AID 1130).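 Further: composite of spot emission at 667 nm and signal to noise over triplicate slides.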 The conditions noted are these: PTK2 binding, 635 nm fluorescence, higher = more signal.
In assay [12] the test system is Fibrinogen (Alexa647-labelled). The assay is described as follows: fibrinogen binders on compound microarrays, profiling panel, artefact control for SMM control-protein annotation, biochemical, small-molecule microarray, 635/667 nm fluorescence (AID 1131).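 Further: z-score merges 667 nm fluorescence with per-spot signal-to-noise over triplicate slides.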 The conditions noted are these: fibrinogen-A647 binding fluorescence, higher = more signal.
Assay [13] addresses Follistatin (Homo sapiens) (UniProt P19883). As to the kind of experiment: follistatin binders on small-molecule microarrays, primary screen, biochemical, small-molecule microarray, 635/667 nm fluorescence (AID 1132). The conditions noted are these: FST binding, 635 nm fluorescence, higher = more signal.
The target of assay [14] is Fibroblast growth factor 2 (Homo sapiens) (UniProt P09038). As to the kind of experiment: FGF2 binders on small-molecule microarrays, primary screen, biochemical, small-molecule microarray, 635/667 nm fluorescence (AID 1133). The conditions noted are these: small-molecule microarray binding, FGF2, fluorescence 635/667; higher = more signal.
Fibroblast growth factor 2 (Homo sapiens), sequence (P09038 whole entry, looked up): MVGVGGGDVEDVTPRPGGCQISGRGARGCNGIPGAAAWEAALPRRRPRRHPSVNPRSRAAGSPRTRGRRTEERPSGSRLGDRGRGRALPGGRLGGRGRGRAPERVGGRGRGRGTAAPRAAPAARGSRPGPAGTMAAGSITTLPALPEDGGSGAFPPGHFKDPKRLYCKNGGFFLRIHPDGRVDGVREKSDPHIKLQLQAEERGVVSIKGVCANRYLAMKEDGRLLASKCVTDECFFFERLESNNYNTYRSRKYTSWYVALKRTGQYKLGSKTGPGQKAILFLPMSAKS
Assay [15] in a line: mitochondrial membrane potential change in A549 cells, profiling panel, cell-based, JC-1 fluorescence, basal, 24 h, 100 nL (AID 1138).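 Further: A549 lung adenocarcinoma cells under basal conditions with no added stimulus; test concentration not given here.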 As to conditions: higher = more signal.
For a further assay, the system named is Lefty1. The assay is described as follows: Lefty1 binders on small-molecule microarrays, primary screen, biochemical, small-molecule microarray, 635/667 nm fluorescence (AID 1139). As to conditions: small-molecule microarray binding, fluorescence 635/667; higher = more signal.
The subject of assay [16] is wheat germ agglutinin (Triticum aestivum), Alexa647-labelled. The assay is described as follows: wheat germ agglutinin binders on compound microarrays, profiling panel, artefact control for SMM control-protein annotation, biochemical, small-molecule microarray, 635/667 nm fluorescence (AID 1140).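 Further: score merges 667 nm feature emission with signal to noise over triplicate slides.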 The conditions noted are these: WGA-A647 binding, 635 nm fluorescence, higher = more signal.

Assay [17] addresses Luciferin 4-monooxygenase (Photinus pyralis) (UniProt P08659). The assay is described as follows: firefly luciferase enzyme inhibitors, primary screen, biochemical, luminescence, purified enzyme, 2006 set (AID 1141).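 Further: cell-free assay with purified firefly luciferase at 100 ng per well in PBS; test concentration not given here.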 The conditions noted are these: SteadyGlo luminescence, 30 min, higher = more signal, called active from +8 up or from −8 down.

Activity calls are given as the source filed them.

Luciferin 4-monooxygenase (Photinus pyralis), sequence (P08659 whole entry, looked up): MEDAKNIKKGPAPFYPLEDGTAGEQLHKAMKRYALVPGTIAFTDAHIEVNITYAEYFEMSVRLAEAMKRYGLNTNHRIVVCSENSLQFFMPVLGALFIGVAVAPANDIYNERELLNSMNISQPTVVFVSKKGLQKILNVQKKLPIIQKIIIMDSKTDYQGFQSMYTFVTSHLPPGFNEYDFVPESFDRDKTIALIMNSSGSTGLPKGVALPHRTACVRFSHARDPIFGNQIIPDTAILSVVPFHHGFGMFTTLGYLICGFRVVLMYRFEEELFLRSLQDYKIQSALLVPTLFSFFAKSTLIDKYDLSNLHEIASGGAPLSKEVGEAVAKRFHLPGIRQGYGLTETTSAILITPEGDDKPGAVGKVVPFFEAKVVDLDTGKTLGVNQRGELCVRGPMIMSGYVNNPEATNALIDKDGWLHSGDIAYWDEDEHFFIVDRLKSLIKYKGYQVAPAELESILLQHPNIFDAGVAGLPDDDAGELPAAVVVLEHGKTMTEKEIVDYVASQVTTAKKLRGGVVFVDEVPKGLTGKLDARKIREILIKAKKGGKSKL
Albumin (Bos taurus), sequence (P02769 whole entry, looked up): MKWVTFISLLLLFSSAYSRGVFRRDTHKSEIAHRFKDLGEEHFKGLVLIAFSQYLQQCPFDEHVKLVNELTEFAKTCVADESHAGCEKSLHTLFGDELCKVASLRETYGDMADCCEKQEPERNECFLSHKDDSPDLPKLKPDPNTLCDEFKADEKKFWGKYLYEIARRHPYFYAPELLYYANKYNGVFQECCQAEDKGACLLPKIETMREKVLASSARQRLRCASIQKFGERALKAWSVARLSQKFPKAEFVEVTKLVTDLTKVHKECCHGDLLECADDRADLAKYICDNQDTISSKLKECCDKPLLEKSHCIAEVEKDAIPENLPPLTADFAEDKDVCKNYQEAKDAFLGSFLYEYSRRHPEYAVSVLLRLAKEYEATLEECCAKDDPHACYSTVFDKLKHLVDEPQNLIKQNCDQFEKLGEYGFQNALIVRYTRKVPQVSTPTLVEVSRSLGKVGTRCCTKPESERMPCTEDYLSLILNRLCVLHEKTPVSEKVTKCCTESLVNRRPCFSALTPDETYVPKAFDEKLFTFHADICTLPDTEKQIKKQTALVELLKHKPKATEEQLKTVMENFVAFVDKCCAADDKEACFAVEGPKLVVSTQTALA
Focal adhesion kinase 1 (Homo sapiens), sequence (Q05397 whole entry, looked up): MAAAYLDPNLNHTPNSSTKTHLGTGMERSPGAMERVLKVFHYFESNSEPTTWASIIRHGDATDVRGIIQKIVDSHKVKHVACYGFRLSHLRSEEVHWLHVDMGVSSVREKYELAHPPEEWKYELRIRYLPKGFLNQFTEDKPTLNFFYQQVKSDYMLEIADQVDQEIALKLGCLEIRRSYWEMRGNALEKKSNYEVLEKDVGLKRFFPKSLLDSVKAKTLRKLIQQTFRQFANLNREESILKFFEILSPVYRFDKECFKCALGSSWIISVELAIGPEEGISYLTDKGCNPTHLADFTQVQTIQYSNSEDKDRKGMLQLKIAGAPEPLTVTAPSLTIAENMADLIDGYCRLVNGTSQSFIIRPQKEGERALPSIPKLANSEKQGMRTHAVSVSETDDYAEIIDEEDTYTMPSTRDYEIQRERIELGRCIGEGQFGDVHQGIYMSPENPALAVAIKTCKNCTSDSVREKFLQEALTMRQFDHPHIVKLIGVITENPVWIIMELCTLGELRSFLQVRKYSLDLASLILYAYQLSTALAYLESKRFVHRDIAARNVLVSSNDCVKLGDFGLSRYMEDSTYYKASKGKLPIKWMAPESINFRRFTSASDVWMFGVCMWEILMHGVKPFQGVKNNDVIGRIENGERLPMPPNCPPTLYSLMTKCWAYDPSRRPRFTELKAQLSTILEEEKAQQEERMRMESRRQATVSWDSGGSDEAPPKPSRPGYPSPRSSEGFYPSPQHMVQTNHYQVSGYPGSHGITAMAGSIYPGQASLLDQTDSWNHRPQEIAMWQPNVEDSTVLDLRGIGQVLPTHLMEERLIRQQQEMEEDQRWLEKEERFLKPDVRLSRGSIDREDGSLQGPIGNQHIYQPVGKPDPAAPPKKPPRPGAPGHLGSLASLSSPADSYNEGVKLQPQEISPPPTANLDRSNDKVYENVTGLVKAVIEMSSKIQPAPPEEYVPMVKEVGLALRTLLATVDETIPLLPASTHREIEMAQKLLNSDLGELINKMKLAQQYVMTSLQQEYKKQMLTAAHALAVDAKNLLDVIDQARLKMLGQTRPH
Follistatin (Homo sapiens), sequence (P19883 whole entry, looked up): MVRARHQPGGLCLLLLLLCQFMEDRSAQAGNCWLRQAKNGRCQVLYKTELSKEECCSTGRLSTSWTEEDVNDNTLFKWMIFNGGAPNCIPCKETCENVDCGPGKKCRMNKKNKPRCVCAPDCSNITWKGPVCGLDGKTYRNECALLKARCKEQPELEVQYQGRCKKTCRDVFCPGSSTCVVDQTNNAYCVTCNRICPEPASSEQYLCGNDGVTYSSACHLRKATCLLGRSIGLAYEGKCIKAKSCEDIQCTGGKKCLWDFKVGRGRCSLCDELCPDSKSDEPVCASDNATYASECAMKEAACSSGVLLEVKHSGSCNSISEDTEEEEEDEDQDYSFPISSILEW

Take `CCCN1C(=O)[C@@]2(CCC(=O)OC(C)(C)C)N=C(c3ccc(OCCCO)cc3)O[C@H]2c2ccccc21`: the composite z-score is 0.556 with Albumin (Bos taurus); 0.0225 in assay [2]; -0.0633 in assay [3]; 0.376 in assay [4]; 1.69 in [5]; 0.0436 in assay [6]. The composite z-score with Sam68 (KHDRBS1) was found to be 1.31; in assay [7], 0.345; in assay [8], 0.958; in assay [9] it was 2.6; in [10], 0.999; in [11], 0.677. The composite z-score in assay [12] was 0.274; in assay [13], 1.4; in assay [14] it was 1.53; in the assay with Lefty1, 0.691; in [16], 0.133. In addition, in assay [1], the composite Z-score was 0.548 (inactive). The z-score is 1.13 in [15] and -2.45 (inactive) in assay [17].

`COC(=O)c1c(CC[C@@H](CO)NC(=O)N[C@@H](Cc2ccccc2)Cn2cc(C3(O)CCCCC3)nn2)oc(C(C)=O)c1C(=O)OC`: the composite z-score in the assay with Albumin (Bos taurus) was 0.357; in assay [2] it was 0.0893; in assay [3], -0.0942; in [4] it was 0.253; in assay [5], 0.287; in assay [6] it was -0.0804. For the same compound, the composite z-score in the assay with Sam68 (KHDRBS1) worked out at 1.29; in assay [7], 0.625; in assay [8], 0.82; in assay [9], 1.37; in [10], 0.868; in assay [11] it was 0.0673. Further, the composite z-score in assay [12] is 0.307; in [13] it was 0.691; in assay [14] it was 0.957; with Lefty1, 1.31; in [16], -0.267. Also, the composite Z-score in assay [1] is -0.0293 (inactive). Also, the z-score is -0.941 in [15] and 0.896 (inactive) in [17].

Turning to `CCOC(=O)C1=C[C@@H](CC)N(S(=O)(=O)c2ccc(C)cc2)[C@H]1c1ccccc1`, the composite z-score with Albumin (Bos taurus) came out at 0.874; in [2], 0.0539; in assay [3], 0.0572; in assay [4] it was 0.526; in assay [5] it was 1.35; in assay [6], 0.83. The composite z-score worked out at 1.29 in the assay on Sam68 (KHDRBS1); 0.0777 in [7]; 1.1 in [8]; 0.862 in [9]; 1.21 in [10]; 1.33 in [11]. The composite z-score in assay [12] was determined as 0.928; in assay [13] it was 0.431; in assay [14] it was 0.261; with Lefty1, 0.0048; in [16], 0.749. Besides, the composite Z-score in [1] is 0.339 (inactive). Also, the z-score is 2.94 in assay [15] and 2.12 (inactive) in [17].

As to `Cc1ccccc1C(O)C1C=CC2C(=O)N(C)C(=O)C2N1Nc1ccccc1` (stereo not given), the composite z-score with Albumin (Bos taurus) is 1; in [2], 0.0674; in assay [3] it was -0.0168; in [4], 0.821; in assay [5], 2.05; in assay [6], 0.415. In addition, the composite z-score is 1.23 with Sam68 (KHDRBS1); -0.345 in assay [7]; 1.15 in assay [8]; 1.23 in assay [9]; 1.16 in assay [10]; 0.175 in [11]. In addition, the composite z-score in assay [12] was 1.01; in assay [13], 0.459; in assay [14], -0.462; in the assay on Lefty1, -0.395; in [16], 1.38. For the same compound, the composite Z-score in [1] was 0.0032 (inactive). Besides, the z-score was 0.0888 in assay [15] and 0.292 (inactive) in [17].

Consider `C=CC[C@@H](OC(=O)Nc1ccc(OC)cc1)c1ccc(O)c2ccccc12`, for which the composite z-score was 0.32 in the assay with Albumin (Bos taurus); 0.278 in [2]; -0.133 in [3]; 0.349 in [4]; 1.53 in assay [5]; -0.09 in assay [6]. Besides, the composite z-score with Sam68 (KHDRBS1) came to 1.3; in [7], 1.34; in assay [8], 0.913; in assay [9] it was 0.235; in assay [10] it was 1.17; in assay [11] it was 2. The composite z-score in [12] is 0.656; in assay [13], 1.39; in assay [14], 1.94; in the assay with Lefty1, 1.35; in assay [16], 0.542. Further, the composite Z-score in assay [1] is 0.786 (inactive). Besides, the z-score in assay [15] is -1.3; in assay [17], -6.72 (inactive).
